# Experimental data taken from PubChem BioAssay (Tox21).
# Values joined by “and” are separate entries in the source; they are usually repeats but may differ in a detail not shown here. Identical values can stand only once. Inconclusive results are not listed. A call without a number means that no potency is given here. Active and inactive are the calls of the source. Calls come from the whole dose curve; as a rule, active = well fitted cell-killing curve with a large enough effect in the repeat runs; inconclusive = weak or mixed curves, or effect the other way; inactive = flat fitted curve, though single readings scatter.
# Assay: Nuclear factor erythroid 2-related factor 2/antioxidant responsive element (Nrf2/ARE) small molecule agonists: qHTS cell viability counter screen in human keratinocytes (AID 1919968); note: nearly all actives have a fitted effect of over 55% in size
# Settings: KeratinoSens HaCaT ARE cells viability, CellTiter-Fluor, 24 h; series mostly up to 92.4 µM
# Source text: U.S. Tox21 Program National Center for Advancing Translational Sciences [NCATS] Division of Preclinical Innovation [DPI] U.S. Environmental Protection Agency [EPA] National Institutes of Environmental Health Sciences [NIEHS] National Toxicology Program [NTP] U.S. Food and Drug Administration [FDA] Tox21 Assay Overview: Oxidative stress has been implicated in the pathogenesis of a variety of diseases ranging from cancer to neurodegeneration. The antioxidant response element (ARE) signaling pathway plays an important role in the amelioration of oxidative stress. The KeratinoSens (Givaudan, Switzerland) is an in vitro test method which quantifies luciferase induction as a measure of activation of Keap1-Nrf2-antioxidationt/electrophile response element (ARE) dependant pathway in HaCaT human keratinocytes stably transfected with a selectable plasmid. The KeratinoSens assay is a cell-based assay with a reporter cell line to detect potential skin sensitizers by their ability to induce the Nrf2/ARE-response. The activation of the report gene under culture conditions can be detected by ONE-Glo Luciferase Assay System (Promega, Madison, WI). This cell line has been used to screen the Tox21 10K compound library to identify agonists that induce oxidative stress. The cytotoxicity of the Tox21 compound library against the KS-ARE cell line was tested in parallel by measuring the cell viability using CellTiter- Fluor assay system (Promega, Madison, WI) in the same wells.
# Tox21 Assay Protocol Summary: HaCaT derived cell line KeratinoSens were dispensed at 1,500 cells/5uL/well in 1536-well white wall/solid bottom plates using a Multidrop Combi (ThermoFisher Scientific, Waltham, MA) dispenser. After the assay plates were incubated at 37 C/5% CO2 for 5 h, 23 nL of compounds dissolved in DMSO, positive controls or DMSO only was transferred to the assay plate by a pintool workstation (Kalypsys, San Diego, CA). The plates were incubated at 37 C/5% CO2 for 23 h, followed by addition of 1uL/well of CellTiter-Fluor reagent into the assay plates using a Flying Reagent Dispenser (Aurora Discovery, San Diego, CA) for cell viability readout that measures cytotoxicity. After 1 h incubation at 37 C/5% CO2 the fluorescence intensity was measured using a ViewLux (PerkinElmer, Shelton, CT) plate reader.
# Potency is the fitted concentration of half-maximal effect.
row,SMILES,Potency
1,CCCCCC(N)=O,inactive
2,CCCCCCCC(=O)OCC(O)CO (stereo not given),inactive
3,c1ccc2cc(Nc3ccc(Nc4ccc5ccccc5c4)cc3)ccc2c1,inactive
4,CC(O)CO (stereo not given),inactive
5,Cc1ccc(S(=O)(=O)N=C=O)cc1,inactive
6,C[N+](C)(C)CCCCCC[N+](C)(C)C,inactive
7,c1ccc2scnc2c1,inactive
8,C1COCCN1,inactive
9,CC(C)CC(C)CC(O)CC(C)C (stereo not given),inactive
10,CC(C)CCCCCCCOC(=O)CCCCC(=O)OCCCCCCCC(C)C,inactive
11,CCN=c1cc2oc3cc(NCC)c(C)cc3c(-c3ccccc3C(=O)OCC)c-2cc1C,inactive
12,C=C(C)CC(C)(C)C,inactive
13,Cc1ccc(S(=O)(=O)O)cc1C,inactive
14,CCCCCCCCCCCCCC[N+](C)(C)C,52.7 µM (active) and 38.5 µM (active) and 2.37 µM (active)
15,NCCS(=O)(=O)O,inactive
16,CCCCOC(=O)CC(CC(=O)OCCCC)(OC(C)=O)C(=O)OCCCC,inactive
17,C1CCCNCC1,inactive
18,CCCCC(CC)COC(=O)CS (stereo not given),inactive
19,CC(C)=CCC/C(C)=C/CO,inactive
20,CC(C)(C)[C@@H](O)[C@@H](Cc1ccc(Cl)cc1)n1cncn1,inactive

row,SMILES,Potency
1,O=c1ccc2ccccc2o1,inactive
2,Cc1ccccc1C(OCCN(C)C)c1ccccc1 (stereo not given),inactive
3,COCN(COC)c1nc(N(COC)COC)nc(N(COC)COC)n1,inactive
4,C=C(C)C(=O)OCC(CC)(COC(=O)C(=C)C)COC(=O)C(=C)C,inactive
5,CC1(C)S[C@@H]2[C@H](NC(=O)[C@H](N)c3ccccc3)C(=O)N2[C@H]1C(=O)O,inactive
6,Cc1ccc(O)cc1,inactive
7,COc1ccc([N+](=O)[O-])cc1N,inactive
8,CCN1CCCC1=O,inactive
9,COc1ccc(CN(CCN(C)C)c2ccccn2)cc1,inactive
10,Nc1ccc(S(N)(=O)=O)cc1,inactive
11,C=C(C)C(=O)OCCC[Si](OC)(OC)OC,inactive
12,CCOc1ccc(NC(=O)CC(C)O)cc1 (stereo not given),inactive
13,C1CNCCN1,inactive
14,Oc1ccc(O)cc1,inactive
15,C[C@]12C=CC(=O)C=C1CC[C@H]1[C@@H]3C[C@@H](O)[C@](O)(C(=O)CO)[C@@]3(C)C[C@H](O)[C@@]12F,inactive
16,ClC/C=C/CCl,inactive
17,CN/C(=C\[N+](=O)[O-])NCCSCc1csc(CN(C)C)n1,inactive
18,CC(=O)[C@H]1CC[C@H]2[C@@H]3CC=C4C[C@@H](O)CC[C@]4(C)[C@H]3CC[C@]12C,inactive
19,c1ccc2c(c1)[nH]c1ccccc12,inactive
20,Brc1ccc(Br)c(Br)c1,inactive
